# Assay outcomes: PubChem, National Center for Advancing Translational Sciences (NCATS)
# An excerpt weighted towards active compounds, which were near 2.4% of everything screened.
# FEN1 inh: qHTS Assay for the Inhibitors of Human Flap endonuclease 1 (FEN1) | Potency, µM (doses to about 114 µM), most hits filed as inhibitors | P39748 | 390,000 compounds, 0.35% hits | Recombinant FEN1 flap cleavage, fluorescence, 15 min | AID 588795, 2011; further: nearly all actives have a fitted effect of over 65% in size
#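 FEN1 at 10 nM preincubated with compounds 15 min at room temperature, then flap DNA substrate added at 50 nM final. Signal read at 0 and 15 min; concentration-response fitted with four-parameter Hill equation.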
# Pol eta inh-1: qHTS for Inhibitors of Polymerase Eta; recombinant Pol eta, fluorescent DNA replication assay; Potency, µM (titrated, usually from 114 µM), hits mostly inhibitors; 390,000 compounds, 1.2% hits; DNA polymerase eta (Homo sapiens), Q9Y253
#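 Fluorescent replication assay: 50 nM final substrate added after a 15 min room-temperature compound preincubation with 10 nM enzyme. Signal taken at 0 min and again at 10 min.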
# Pol iota inh: qHTS for Inhibitors of Polymerase Iota | DNA polymerase iota (Homo sapiens), Q9UNA4 | Pol iota fluorescent replication assay, 10 min | Potency, µM (doses to about 115 µM), hits mostly inhibitors | 390,000 compounds, 1% hits | AID 588590, 2011
#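 Fluorescent replication assay read twice, at 0 min and 10 min after adding 50 nM (final) substrate. Enzyme (10 nM) and compounds were first incubated 15 min at room temperature; enzyme-free buffer wells were negative controls.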
# Pol kappa inh-1: qHTS for Inhibitors of Polymerase Kappa; DNA polymerase kappa (Homo sapiens), Q9UBT6; purified Pol kappa, fluorescent DNA synthesis assay, 10 min; Potency, µM (series often up to 107 µM), actives largely listed as inhibitors; 400,000 compounds, 0.53% hits
#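 Readout: fluorescence, taken kinetically at 0 and 10 min. Conditions: 10 nM Pol kappa, 15 min RT compound preincubation, 50 nM substrate final. Controls: enzyme-free buffer wells.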
# WRN helicase inh: qHTS for Inhibitors of WRN Helicase | AID 651768, 2012 | Potency, µM (top dose mostly 114 µM), hits mostly inhibitors | Bifunctional 3'-5' exonuclease/ATP-dependent helicase WRN (Homo sapiens), Q14191 | WRN helicase unwinding, fluorescent forked duplex, kinetic | 360,000 compounds, 0.46% hits; further: nearly all actives have a fitted effect of over 55% in size
# Target sequence (Q14191 whole entry, looked up): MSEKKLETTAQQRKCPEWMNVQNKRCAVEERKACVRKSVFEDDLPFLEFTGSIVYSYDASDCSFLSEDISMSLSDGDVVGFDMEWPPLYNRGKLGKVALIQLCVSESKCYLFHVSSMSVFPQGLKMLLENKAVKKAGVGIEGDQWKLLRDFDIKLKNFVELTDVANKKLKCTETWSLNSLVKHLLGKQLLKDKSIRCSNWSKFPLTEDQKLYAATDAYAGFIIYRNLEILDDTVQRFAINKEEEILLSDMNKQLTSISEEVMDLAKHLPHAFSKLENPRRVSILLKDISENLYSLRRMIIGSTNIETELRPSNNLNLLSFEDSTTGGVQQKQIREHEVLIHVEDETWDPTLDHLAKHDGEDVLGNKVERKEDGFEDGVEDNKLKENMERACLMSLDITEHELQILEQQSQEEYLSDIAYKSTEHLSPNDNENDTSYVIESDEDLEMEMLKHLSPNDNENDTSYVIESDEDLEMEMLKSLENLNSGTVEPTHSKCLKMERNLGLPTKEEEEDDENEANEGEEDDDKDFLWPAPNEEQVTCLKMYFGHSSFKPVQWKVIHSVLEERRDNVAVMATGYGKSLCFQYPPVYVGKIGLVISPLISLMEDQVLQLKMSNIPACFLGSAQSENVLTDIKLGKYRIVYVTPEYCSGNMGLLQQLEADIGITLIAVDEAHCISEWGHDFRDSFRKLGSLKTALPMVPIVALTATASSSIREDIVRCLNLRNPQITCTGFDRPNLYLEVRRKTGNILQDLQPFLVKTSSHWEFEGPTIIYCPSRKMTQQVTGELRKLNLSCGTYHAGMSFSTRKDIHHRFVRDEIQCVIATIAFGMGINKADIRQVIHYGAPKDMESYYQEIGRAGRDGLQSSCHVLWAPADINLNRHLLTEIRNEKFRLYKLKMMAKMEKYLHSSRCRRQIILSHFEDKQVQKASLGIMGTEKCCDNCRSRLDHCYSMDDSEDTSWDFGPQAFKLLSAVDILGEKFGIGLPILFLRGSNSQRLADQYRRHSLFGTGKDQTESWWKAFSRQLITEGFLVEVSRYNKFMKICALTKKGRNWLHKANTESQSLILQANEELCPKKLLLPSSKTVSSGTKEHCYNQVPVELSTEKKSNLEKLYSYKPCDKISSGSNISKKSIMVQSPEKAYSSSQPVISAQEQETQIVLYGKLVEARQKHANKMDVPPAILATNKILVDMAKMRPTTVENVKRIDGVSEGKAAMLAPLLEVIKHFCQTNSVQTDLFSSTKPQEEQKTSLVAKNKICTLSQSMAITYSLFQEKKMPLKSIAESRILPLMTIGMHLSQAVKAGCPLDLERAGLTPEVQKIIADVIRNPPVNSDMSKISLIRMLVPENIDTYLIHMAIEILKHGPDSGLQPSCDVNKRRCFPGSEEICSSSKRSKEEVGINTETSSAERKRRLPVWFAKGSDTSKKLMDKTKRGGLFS
#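 Kinetic red-fluorescence monitoring (525/598 nm) tracks WRN helicase activity after 100 nM fluorophore-quencher forked duplex and 2 mM ATP are added to 20 nM enzyme pretreated 15 min at room temperature with compound.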
# Pol beta inh: qHTS Assay for Inhibitors of DNA Polymerase Beta. P06746. Pol beta primer extension/strand displacement, fluorescence kinetic. Potency, µM (series often up to 114 µM), hits mostly inhibitors. 340,000 compounds, 1.3% hits
#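 Preincubation: enzyme (10 nM) with compound, 15 min, RT. Reaction: substrate added to 50 nM final. Reads: 0 and 10 min. Analysis: normalized, Hill fit.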
# GALK confirm: Confirmation Assay for Inhibitors of Human Galactokinase (GALK). shares compounds with Pol eta inh-1. purified GALK, Kinase-Glo ATP depletion luminescence. Potency, µM (titrated, usually from 115 µM), hits mostly inhibitors. 150 compounds, 70% hits
# Redox cycling: Confirmatory Assay for Inhibitors of Human Galactokinase (GALK): Phenol-HRP redox assay counterscreen; 150 compounds, 40% hits; Potency, µM (doses to about 115 µM), actives largely listed as inhibitors; shares compounds with Pol eta inh-1; Phenol red-HRP H2O2 redox cycling, absorbance 600 nm; AID 2035, 2009
# HEK293 tox: Secondary Assay for Inhibitors of Human Galactokinase (GALK): HEK-293 Cell Viability Assay. shares compounds with Pol eta inh-1. HEK-293 viability, ATP luminescence (CellTiter-Glo), 24/48 h. Potency, µM (titrated, usually from 46.1 µM), most hits filed as inhibitors. 170 compounds, 10% hits. AID 2547, 2010
# Pol kappa inh-2: qHTS for Inhibitors of Polymerase Kappa: Confirmatory Assay for Cherry-picked Compounds | shares compounds with Pol eta inh-1 | purified Pol-kappa, fluorescent strand-displacement substrate | Potency, µM, actives largely listed as inhibitors | 920 compounds, 76% hits
# Pol eta inh-2: qHTS for Inhibitors of Polymerase Eta: Confirmatory Assay for Cherry-picked Compounds; shares compounds with Pol eta inh-1; Pol eta primer extension, TAMRA/BHQ fluorescence, 10 min; Potency, µM, hits mostly inhibitors; 2,600 compounds, 64% hits; AID 720502, 2013
# Numbers stand for hits; i = inactive; ? = inconclusive; nt = no result shown; [ ] = dose if it differs, or a comment. The call rests on the fitted dose curve; in most records, active means well fitted curve in the direction sought with a large enough effect; inconclusive means small, poorly fitted or top-dose-only effect, or another doubt; inactive means no such curve, though single readings can be large; an effect the other way counts as inactive or inconclusive.
SMILES,FEN1 inh,Pol eta inh-1,Pol iota inh,Pol kappa inh-1,WRN helicase inh,Pol beta inh,Pol eta inh-2,others
N#Cc1c(/N=C/c2ccc(-c3ccc(C(=O)O)c(Cl)c3)o2)sc2c1CCCC2,i,22.4µM,i,i,i,nt,?,
O=C(O)COc1ccccc1/C=C1\SC(=S)N(/N=C/c2ccccc2O)C1=O,i,22.4µM,?,i,?,i,47.8,Pol kappa inh-2=75.2
CC(=O)c1ccc(S(=O)(=O)Nc2ccc(-n3cnnn3)cc2)cc1,i,31.6µM,39.8µM,i,i[11.6 µM],nt,?,
COc1ccc2ccccc2c1C=NN1CCCCC1,nt,i,nt,nt,i,nt,nt,
CNC(=O)c1c[nH]c2ccc(S(=O)(=O)Nc3cccc(Cl)c3C)cc2c1=O,i,?,?,?,nt,32µM,?,Pol kappa inh-2=21
COc1ccccc1Cn1cc(C(=O)c2ccc(C)cc2)c(=O)c2cc(F)cc(F)c21,i,i,i,i,nt,i,nt,
Cc1cc(C2(c3ccc(O)c(C)c3)OC(=O)c3ccccc32)ccc1O,i,?,?,i,i,35µM,?,
CCNc1nc(NCC)n2c(SCC(=O)Nc3ccc(CC)cc3)nnc2n1,i,i,i,i,?,nt,nt,
S=c1[nH]nc(-c2ccco2)n1/N=C/C=C/c1ccco1,i,28µM,11µM,79µM,?,35µM,85,
CCOc1cc(C2NC(=O)NC(C)=C2C(C)=O)cc(Cl)c1OCC(=O)O (configuration not stated),i,22µM,?,i,i,?,?,
N#Cc1c(/N=C/c2ccc(-c3ccccc3C(=O)O)o2)sc2c1CCCC2,i,28.2µM,?,i,i,28.2µM,67.5,
CC(C)OC(=O)C(C(=O)C(F)(F)F)c1cc(NS(=O)(=O)c2ccc3ccccc3c2)c2ccccc2c1O (configuration not stated),?,?,?,i,?,i,nt,GALK confirm=?;Redox cycling=i;HEK293 tox=i
O=c1c2ccccc2nc2sc(Nc3ccc4c(c3)CCC4)nn12,nt,nt,nt,nt,nt,nt,nt,Pol kappa inh-2=38
CN(C)c1cccc(C(=O)NNC(=O)NC2CCCCC2)c1,i,i,i,i,i,i,nt,
O=C(CSc1nnc(-c2ccco2)o1)N1CCN(c2ccccc2)CC1,i,i,i,i,i,?,nt,
Cc1ccc(-c2nc3c(c(SCC(=O)N4CCCCC4)n2)Cc2cc(C)ccc2O3)cc1,i,i,i,i,nt,i,nt,
C[C@H]1CN(C2CCCCC2)C(=O)[C@@H]1CC(=O)Nc1ccc(Br)cc1,nt,i,nt,nt,i,nt,nt,
COc1ccc(/C=N\NC(=O)c2ccc([N+](=O)[O-])c(C)c2)cc1COc1ccccc1C(N)=O,79.4µM,i,i,i,?,?,nt,Pol kappa inh-2=37.7
O=C(CCN1CCCCCC1)c1ccccc1,i,i,i,i,i,i,nt,
CC(C)COC(=O)N1CCCCC1c1cc(C(=O)NCc2ccc(F)cc2)no1 (configuration not stated),nt,nt,nt,nt,i,nt,nt,
COc1ccc(/C=C2\SC(=S)N(NS(=O)(=O)c3ccc(C)cc3)C2=O)c(OC)c1,i,?,i,i,i,?,21,
O=C(Nc1ccc(F)cc1)C(c1cc2ccccc2o1)N1CCN(c2cccc(C(F)(F)F)n2)CC1 (configuration not stated),nt,nt,nt,nt,i,nt,nt,
Cc1ccccc1N/N=C/c1sc(=O)n(Cc2cccc(C(=O)O)c2)c1Cl,i,?,?,i,?,?,?,
O=C(COC(=O)/C=C/c1ccco1)Nc1ccc(F)cc1Cl,i,?,?,?,i[11.6 µM],22.4µM,?,
O=C(Nc1nnc(S(=O)(=O)N2CCOCC2)s1)c1ccccc1,i,40µM,?,?,i[11.6 µM],?,?,Pol kappa inh-2=38
SMILES,FEN1 inh,Pol eta inh-1,Pol iota inh,Pol kappa inh-1,WRN helicase inh,Pol beta inh,Pol eta inh-2,others
S=c1[nH]nc(-c2cc(-c3ccccc3)n[nH]2)n1/N=C/c1ccc(Br)s1,?,?,22µM,?,i[11.6 µM],18µM,?,Pol kappa inh-2=42
O=C(O)c1ccc(-c2nc(-c3ccc(Cl)c(Cl)c3)cs2)cc1,i,i,i,i,i,i,nt,
COC(=O)c1oc2ccccc2c1NC(=O)/C=C/C(=O)O,i,i,i,i,i,i,nt,GALK confirm=i;Redox cycling=i;HEK293 tox=i
Cc1ccc(S(=O)(=O)N2[C@@H](c3ccc(C(C)(C)C)cc3)C(C(=O)O)=CC[C@H]2c2ccc(C(C)C)cc2)cc1,?,39.8µM,?,?,56.2µM,nt,53.6,Pol kappa inh-2=75.2
C=CCOc1ccc(C(c2c(C(=O)O)[nH]c3ccccc23)c2c(C(=O)O)[nH]c3ccccc23)cc1,i,32µM,18µM,79µM,?,20µM,?,Pol kappa inh-2=?
O=C(Nc1cccnc1Cl)c1ccc(=O)oc1,20µM,20µM,22µM,45µM,?,13µM,?,
COc1ccc(-c2ccc(CN3C(C)C(=O)N(Cc4cn(CCC5OCCO5)nn4)CCS3(=O)=O)cc2)cc1 (configuration not stated),nt,28µM,nt,nt,i[11.6 µM],nt,?,Pol kappa inh-2=?
Cc1oc2ncn(C)c(=O)c2c1C(=O)N(C)c1ccccc1F,i,i,i,i,nt,i,nt,
O=C(N/N=C/c1cccnc1)c1cccc(Cl)c1,i,i,i,i,i,i,nt,
